# Test results: PubChem BioAssay (NCI)
# Compounds without any hit were thinned out: in the full panel of roughly 79,000, 15% have a hit. Calls of active or inactive are those of the source. Rule as the data show it: active = growth inhibition above about 70%; inactive = the rest.
# Assay: NCI Yeast Anticancer Drug Screen. Data for the rad50 strain (AID 155);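 also: 0% = growth of vehicle-only cultures of the same strain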
# Conditions: S. cerevisiae rad50 strain growth inhibition; at 5.0 µM (retest, dose inferred, filed as 0.5); stronger effect = higher value
# How it was run: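 DNA repair mutant yeast, compound exposure, growth read-out; inhibition is taken relative to vehicle.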
row,SMILES,growth inhibition
1,C=CC(=O)N1C/C(=C\c2ccc(F)cc2)C(=O)/C(=C/c2ccc(F)cc2)C1,21% (inactive)
2,CCOc1ccc2c(c1)n([O-])c1ccccc1[n+]2=O,88% (active)
3,O=C(/C(Cl)=N/O)c1ccccc1,80% (active)
4,O=C(NC1CCN(Cc2ccccc2)CC1)c1ccc(I)cc1,40% (inactive)
5,O=C1c2ccccc2CCC1C(O)(C(F)(F)F)C(F)(F)F (stereo not drawn),19% (inactive)
6,O=C(C(=O)n1ncc(Cl)c(Cl)c1=O)n1ncc(Cl)c(Cl)c1=O,5% (inactive)
7,OC1OCC(OCc2ccccc2)C(OCc2ccccc2)C1OCc1ccccc1 (stereo not drawn),-4% (inactive)
8,CN1CCC(OC(=O)c2ccc3ncccc3c2)CC1,-6% (inactive)
9,CCC(c1ccc(O)cc1)C(CC)c1ccc(OCC(N)=O)cc1 (stereo not drawn),10% (inactive)
10,CCCCCCCC(=O)O[C@H]1[C@H]2[C@@H](CC1(C)C)C(=O)[C@]13O[C@H]1C(=O)[C@]1(CO1)[C@]23C,48% (inactive)
11,CN1CCCN(C)C1c1cc([N+](=O)[O-])ccc1O,25% (inactive)
12,CCOC(=O)C[n+]1c(C)sc2ccccc21,-4% (inactive)
13,O=C(O)C(CCc1cccc2ccccc12)c1ccccc1 (stereo not drawn),13% (inactive)
14,O=C1C(Cl)=C(Cl)C(=O)C2CC=CCC12 (stereo not drawn),68% (inactive)
15,Nc1n[nH]c(=O)c2cccnc12,-1% (inactive)
16,OC(CBr)c1cc(-c2ccccc2)nc2ccccc12 (stereo not drawn),-3% (inactive)
17,O=C(O)CCCc1ccc2c(c1)CC1(C2)Cc2ccc(CCCC(=O)O)cc2C1,28% (inactive)
18,CC1=Nc2ccccc2/C1=C\c1c(C)[nH]c2ccccc12,33% (inactive)
